Data from PubChem BioAssay AID1159580 (chemical genetic matrix, 2015).
Hit rate of the full screen: of about 5,500 compounds, about 2,000 (36%) were called active. Roughly 18% stayed inconclusive and do not appear here. No stated cut-off is given here; in the data, active means normalized growth mostly below about 0.91 (no sharp cut-off); inconclusive means no clear call, values can overlap the other calls; inactive means mostly above about 0.92. Some of the results follow.

Assay: chemical genetic growth profiling, strain panel (AID 1159580);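 further: tested at 20 µM; growth read once vehicle control cultures reached saturation at 30 °C; 1 = growth at the plate median or of vehicle wells; lower values mean less growth of the strain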
Conditions: S. cerevisiae deletion strains, growth OD

Measured: normalized growth

CS(=O)(=O)/C(C#N)=C/c1ccccc1OCc1c(Cl)cccc1Cl
inactive: locus YAR019C, strain CDC15, hits give low values 0.978 | locus YBL105C, strain PKC1, hits give low values 0.958 | locus YBR135W, strain CKS1, hits give low values 0.964 | locus YBR136W, strain MEC1, hits give low values 0.958 | locus YBR160W, strain CDC28, hits give low values 0.954 | locus YDL017W, strain CDC7, hits give low values 0.961 | locus YDL028C, strain MPS1, hits give low values 0.956 | locus YDL101C, strain DUN1, hits give low values 0.958 | locus YDL108W, strain KIN28, hits give low values 0.942 | locus YDL132W, strain cdc53, hits give low values 0.96 | locus YDL214C, strain PRR2, hits give low values 0.926 | locus YDR052C, strain DBF4, hits give low values 0.957 | locus YDR054C, strain cdc34, hits give low values 0.975 | locus YDR226W, strain ADK1, hits give low values 0.969 | locus YDR477W, strain SNF1, hits give low values 0.943 | locus YER123W, strain YCK3, hits give low values 0.913 | locus YER133W, strain GLC7, hits give low values 0.953 | locus YFL009W, strain cdc4, hits give low values 0.977 | locus YFL029C, strain CAK1, hits give low values 0.979 | locus YFR003C, strain YPI1, hits give low values 0.965 | locus YFR019W, strain FAB1, hits give low values 0.961 | locus YFR028C, strain CDC14, hits give low values 0.974 | locus YGR040W, strain KSS1, hits give low values 0.91 | locus YGR052W, strain FMP48, hits give low values 0.97 | locus YGR092W, strain DBF2, hits give low values 0.934 | locus YHR030C, strain SLT2, hits give low values 1.02 | locus YHR079C, strain IRE1, hits give low values 1.03 | locus YHR082C, strain KSP1, hits give low values 1.01 | locus YHR205W, strain SCH9, hits give low values 0.916 | locus YIL147C, strain SLN1, hits give low values 0.956 | locus YJL095W, strain BCK1, hits give low values 0.976 | locus YJL128C, strain PBS2, hits give low values 0.918 | locus YJL157C, strain FAR1, hits give low values 0.95 | locus YJR016C, strain ILV3, hits give low values 0.973 | locus YJR066W, strain TOR1 (second series), hits give low values 0.947 | locus YJR066W, strain TOR1, hits give low values 1.04 | locus YKL048C, strain ELM1, hits give low values 0.901 | locus YKL067W, strain YNK1, hits give low values 0.942 | locus YKL101W, strain HSL1, hits give low values 0.892 | locus YKL193C, strain SDS22, hits give low values 0.968 | locus YKL203C, strain TOR2, hits give low values 0.996 | locus YLR113W, strain HOG1, hits give low values 0.866 | locus YLR133W, strain CKI1, hits give low values 0.92 | locus YLR403W, strain SFP1, hits give low values 0.885 | locus YML070W, strain DAK1, hits give low values 0.923 | locus YMR001C, strain CDC5, hits give low values 0.966 | locus YMR205C, strain PFK2 (second series), hits give low values 0.953 | locus YMR277W, strain FCP1, hits give low values 0.978 | locus YNL006W, strain LST8, hits give low values 0.973 | locus YNL020C, strain ARK1, hits give low values 0.926 | locus YNL161W, strain CBK1, hits give low values 0.964 | locus YNL183C, strain NPR1, hits give low values 1.02 | locus YNL207W, strain RIO2, hits give low values 0.946 | locus YNL222W, strain SSU72, hits give low values 0.966 | locus YNL307C, strain MCK1 (second series), hits give low values 0.945 | locus YOL078W, strain AVO1, hits give low values 0.962 | locus YOL136C, strain PFK27, hits give low values 0.879 | locus YOR061W, strain CKA2, hits give low values 0.922 | locus YOR119C, strain RIO1, hits give low values 0.986 | locus YOR231W, strain MKK1, hits give low values 0.948 | locus YOR329C, strain SCD5, hits give low values 0.968 | locus YPL031C, strain PHO85, hits give low values 0.934 | locus YPL153C, strain RAD53, hits give low values 0.95 | locus YPL204W, strain HRR25, hits give low values 0.897 | locus YPL209C, strain IPL1, hits give low values 0.967 | locus YPL256C, strain CLN2, hits give low values 0.979 | locus YPR025C, strain CCL1, hits give low values 0.969 | locus YPR106W, strain ISR1, hits give low values 0.948 | locus YPR111W, strain DBF20, hits give low values 0.924 | strain NNK1, hits give low values 0.966 | strain TSCII, hits give low values 0.962
